# GAA glycogen: alters human alpha-glucosidase cleavage of glycogen; recombinant GAA, glycogen substrate, Amplex Red glucose oxidase fluorescence; 300,000 compounds, 0.38% hits; Potency, µM (titrated, usually from 76.4 µM), inactives show at the top dose activity change, negative = inhibition, hits mostly inhibitors; P10253;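 note: potency is the fitted concentration of half-maximal effect; 0% = full enzyme reaction and -100% = no-enzyme basal signal; the screen sought inhibitors and activators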
#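 Recombinant enzyme (4 nM final) with compounds titrated up to 77 uM and bovine liver glycogen (30 ug) in citrate pH 5.0, 0.01% Tween-20, 37 C 40 min. Released glucose detected by Amplex Red/glucose oxidase (Ex 573/Em 610); AC50 from Hill fits.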
# aGal spleen mod: inhibitors or activators of human alpha-galactosidase in spleen homogenate. P06280. AID 2107. 240,000 compounds, 0.008% hits. Potency, µM (series often up to 80 µM), for inactives: at the top dose activity change, negative = inhibition, usual class: inhibitors. human spleen homogenate, 4MU-alpha-Gal fluorescence, 40 min;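 note: potency is the fitted concentration of half-maximal effect; 0% = enzyme with vehicle and -100% = no enzyme basal signal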
# Target sequence (P06280 32-429 limits assumed): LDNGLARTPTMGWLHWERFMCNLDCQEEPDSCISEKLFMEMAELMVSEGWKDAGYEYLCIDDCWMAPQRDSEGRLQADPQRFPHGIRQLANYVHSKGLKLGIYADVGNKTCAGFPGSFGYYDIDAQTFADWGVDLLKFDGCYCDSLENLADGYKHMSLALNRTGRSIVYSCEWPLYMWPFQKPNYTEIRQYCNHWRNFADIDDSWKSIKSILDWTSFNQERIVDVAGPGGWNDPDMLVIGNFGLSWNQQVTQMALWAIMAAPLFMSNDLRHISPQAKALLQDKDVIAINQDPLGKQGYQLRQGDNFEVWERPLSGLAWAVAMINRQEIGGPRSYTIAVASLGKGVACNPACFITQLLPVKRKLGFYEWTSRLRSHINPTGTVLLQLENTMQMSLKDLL
#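 Fluorogenic readout (Ex 365/Em 440 nm) of 4-methylumbelliferone released from 1 mM 4-MU-alpha-galactoside by spleen homogenate, 40 min at 37C, pH 5.0. Data normalized to no-enzyme and enzyme controls; Hill-equation AC50 from compound titrations.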
# GAA spleen mod: inhibits or activates alpha-glucosidase in human spleen homogenate; AID 2112; human spleen homogenate, 4-MU-alpha-glucoside fluorescence; 240,000 compounds, 0.006% hits; P10253; Potency, µM (doses to about 79.9 µM), for the others: top-dose activity change, negative = inhibition, hits mostly inhibitors;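 note: potency is the fitted concentration of half-maximal effect; 0% = enzyme with vehicle and -100% = no enzyme basal signal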
#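 Human spleen homogenate (1 ug) incubated with compounds and 1 mM 4-methylumbelliferyl-alpha-D-glucopyranoside in pH 5.0 citrate/phosphate buffer, 37 C, 40 min. Stopped at pH 10; 4-MU fluorescence (Ex 365/Em 440 nm); AC50 by Hill fit.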
# GAA inhib: alpha-glucosidase (human) inhibition. Potency, µM (top dose mostly 76.9 µM), for inactives: at the highest dose activity change, negative = inhibition, hits mostly inhibitors. P10253. 200,000 compounds, 0.005% hits. purified human GAA, 4-MU-alpha-glucoside fluorescence;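 note: potency is the fitted concentration of half-maximal effect; plate controls were uninhibited enzyme wells for no effect and no-enzyme background for full effect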
#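 Fluorogenic assay: 4 nM human alpha-glucosidase with 400 uM 4-methylumbelliferyl-alpha-D-pyranoside in 50 mM citrate/phosphate, 0.005% Tween-20, pH 5.0, 20 min at room temperature. Compounds tested up to 77 uM; AC50 from Hill fits.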
# N370S GC: inhibits or activates N370S mutant glucocerebrosidase; P04062; N370S GC spleen homogenate, 4MU-glucoside fluorescence; Potency, µM (series often up to 59.4 µM), without a hit: at the top dose activity change, negative = inhibition, most hits filed as inhibitors; 330,000 compounds, 0.092% hits;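 note: potency is the fitted concentration of half-maximal effect; 0% = full enzyme activity and -100% = no enzyme basal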
# GLA inh pH 4.5: blocks human alpha-galactosidase A at pH 4.5; P06280; activity change, negative = inhibition, % at 105 µM; purified enzyme, 4-MU-alpha-Gal fluorescence, pH 4.5; 230,000 tested, under 10 active; AID 1467;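 note: 0% = full activity with enzyme and -100% = basal without enzyme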
# An asterisk follows results filed as active; ? = inconclusive; nt = no result shown; ! = not active in a repeat; [ ] = remark or other dose. Rows were chosen to be rich in hits. Some 0.41% of all compounds tested hit in one or more screens of this group. Calls come from the whole dose curve; as a rule, active = well fitted curve in the direction sought with a large enough effect; inconclusive = small, poorly fitted or top-dose-only effect, or another doubt; inactive = no such curve, though single readings can be large; an effect the other way counts as inactive or inconclusive.
SMILES,GAA glycogen,aGal spleen mod,GAA spleen mod,GAA inhib,N370S GC,GLA inh pH 4.5
Cc1oc2cc(O)cc(C)c2c(=O)c1-c1cnn(-c2ccccc2)c1,-6%,0%,-7%,0%,11%,6
CCOc1ccccc1CNc1ccc(O)cc1,?,5%,4%,-4%,5.6µM*,-2
Cc1cc(SCC(=O)c2ccc(O)c(O)c2)nc2ccccc12,4.4µM*,5%,5%,-2%,-13%,5
C#CCOCCOCCOCCNc1nc(N2CCN(C(=O)CCCCCCCCCCNC(=O)[C@H]([C@@H](C)CC)n3cc(CCCCN=C(N)N)nn3)CC2)nc(N2CCN(C(=O)CCCCCCCCCCNC(=O)[C@H](CCCN=C(N)N)n3cc(C[C@@H](C)CC)nn3)CC2)n1,nt,nt,nt,nt,8.9µM*,nt
CCCCOC(=O)c1ccc(NC(=O)CC2NCCNC2=O)cc1 (configuration not stated),12%[76.3 µM],nt,nt,nt,nt,nt
COc1ccc(Br)cc1CNC(=O)Cn1nc(C)n2c(cc3cc(F)ccc32)c1=O,-13%[76.3 µM],nt,nt,nt,nt,nt
COc1cc(/C=C2/NC(=O)N(Cc3ccccc3F)C2=O)ccc1O,22µM*,-5%,0%,-6%,-3%,0
COCCNc1c(-c2ccc(OC)cc2)nc2ccc(Cl)cn12,5µM*,4%,8%,7%,-24%,9
COc1cc2c(cc1OC)[C@@H]1O[C@](c3ccsc3)(C2)Oc2cc(C)n(-c3ccccc3)c(=O)c21,1%[15.3 µM],nt,nt,nt,5%[12.8 µM],nt
COc1ccc2c(c1)O[C@@H](c1ccc3c(c1)OCO3)[C@H](OC(=O)N[C@H]1CCCc3ccccc31)C2=O,nt,-5%,0%,nt,-2%,-3
O=c1oc2ccccc2c2oc3cc(O)c(O)cc3c12,28µM*,1%,0%,nt,-12%,2
Cc1c(NC2=C(Cl)C(=O)N(c3ccccc3Cl)C2=O)c(=O)n(-c2ccccc2)n1C,0%,10%,4%,-4%,0%,-16
Fc1ccccc1-c1nc(NCc2ccco2)c2ccccc2n1,-15%,-4%,1%,4%,11µM*,0
Cc1ccc2c(=O)cc(C(=O)Nc3nnc(CC(C)C)s3)oc2c1C,11%[76.3 µM],nt,nt,nt,nt,nt
CCOC(=O)N1CCN(c2ccccc2O)CC1,11µM*,1%,-5%,-5%,-1%,2
Cc1cc(C)cc(N(CC(=O)O)S(=O)(=O)c2c(C)[nH]c(=O)[nH]c2=O)c1,13%,-4%,1%,2%,-17%,-1
CCc1ccc(NC(=O)N(CCN2CCOCC2)Cc2ccc3c(c2)CCCN3CC)cc1,11µM*,4%,-2%,-2%,-8%,-3
N#C/C(=C/c1ccc(F)cc1)S(=O)(=O)c1ccccc1,-5%,16%,6%,nt,-17%,-4
O=S1(=O)C2CC3C=CC2(O3)C(OCc2ccc(Cl)c(Cl)c2)C(Cc2ccccc2)N1Cc1ccc(Cl)c(Cl)c1 (configuration not stated),nt,3%,0%,nt,-2%,nt
COC(=O)N1C(c2ccccc2)=Cc2ccccc2C1CC(C)=O (configuration not stated),nt,0%[17.5 µM],15%[17.4 µM],nt,-8%[12.8 µM],2
CN1CCN(NC(=O)c2cn(-c3ccccc3)nc2-c2cccc(Br)c2)CC1,-3%,7%,2%,7%,10µM*,9
Oc1ccc(/C=N/NC(=S)N/N=C/c2ccc(O)cc2)cc1,3.5µM*,-16%,2%,5%,-4%,3
N#CC(C#N)=C1C=C2C=C(N3CCCCC3)CCC2CC1 (configuration not stated),-6%,-2%,-4%,-1%,10%,-4
O=C(N[C@H]1CCCCNC1=O)c1cc(COc2ccc(F)cc2F)on1,-1%[76.3 µM],nt,nt,nt,18%,nt
CCCn1c(C(CO)Nc2nc(-c3cccc(Br)c3)cs2)nc2ccccc21 (configuration not stated),2%[76.3 µM],nt,nt,nt,1.8µM*,nt
SMILES,GAA glycogen,aGal spleen mod,GAA spleen mod,GAA inhib,N370S GC,GLA inh pH 4.5
Cc1ccc(C)c2sc(N)nc12,-8%,6%,12%,2%,-11%,0
Cc1ccc(-c2nc3ncccn3c2NC(=O)C2CC2)cc1,-4%,7%,0%,6%,0%,-20
O=C(COc1cccc2cccnc12)N/N=C/c1ccccc1O,3%,10%,2%,nt,17%,-4
CCCCN(CC)CCCNC(=O)Nc1sc2nc3n(c(=O)c2c1C)CCC(C)CC3 (configuration not stated),10µM*,nt,nt,nt,nt,nt
COc1ccc(C(=O)NNC(=S)NC(=O)c2cccnc2)cc1,40µM*,1%,-3%,4%,-12%,-2
CC/C=C\CC[C@H](OC(=O)c1ccc(Br)cc1)C1=CCCCC1=O,nt,-4%[17.5 µM],-7%[17.4 µM],nt,20%[12.8 µM],nt
Cc1ccc(OC(C)C(=O)N2CCN(CCc3ccccn3)CC2)cc1C (configuration not stated),17%[76.3 µM],nt,nt,nt,nt,nt
COc1cccc(CCc2ccccc2OCC[C@@H]2C[C@@H](O)CN2C)c1,nt,-6%,-15%,nt,-28%,-16
S=C(NNC(=S)Nc1ccccc1)Nc1ccccc1,?,nt,nt,nt,1%,nt
NC(=O)c1c(NC(NC(=O)c2ccco2)C(=O)c2ccc(Cl)cc2)sc2c1CCCC2 (configuration not stated),-1%,-7%,-17%,-12%,26%,-3
NC(N)=N/N=C/c1ccccc1,7%,0%,-1%,-3%,3%,-6
Cc1cccc(Cn2c(C)c(C)c3cc(C(=O)NCCN4CCOCC4)ccc32)c1,-1%[76.3 µM],nt,nt,nt,?,nt
Oc1ccccc1/C=N/Nc1cccc2cccnc12,7.9µM*,-10%,-12%,-11%,-13%,5
Cc1ccc2sc(NNC(=O)C3=COCCO3)nc2c1C,6.3µM*,6%,10%,-3%,-11%,-5
Cn1c(=O)c2[nH]c(Nc3ccccc3)nc2n(C)c1=O,7.1µM*,-4%,2%,-5%,0%,2
O=C(NCc1cccnc1)NC1(C(F)(F)F)Oc2ccccc2O1,25µM*,?,-5%,-11%,-6%,2
CC(=O)OCC(NC(=O)C(C)NC(=O)OC(C)(C)C)C1OC(n2cc(F)c(=O)[nH]c2=O)C(OC(C)=O)C1OC(C)=O (configuration not stated),nt,1%,8%,nt,0%,nt
Cc1c(NS(=O)(=O)c2ccccc2)cc(C(C)C)c(O)c1S(=O)(=O)c1ccc(Cl)cc1,11µM*,nt,nt,nt,nt,nt
CCOC(=O)c1nnc2c(-c3ccc(OC)cc3)c(C)nn2c1N,1%[76.3 µM],nt,nt,nt,nt,nt
CCc1cccc(C)c1Nc1c(-c2ccc(N(C)C)cc2)nc2cnccn12,10µM*,nt,nt,nt,nt,nt
